Data as given in PubChem BioAssay (Tox21).
Results filed as inconclusive are left out. The source made the active and inactive calls. The call rests on the fitted dose curve; in most records, active means well fitted curve in the direction sought with a large enough effect in the repeat runs; inconclusive means weak or mixed curves; inactive means no such curve, though single readings can be large; an effect the other way counts as inactive or inconclusive.

Key:
[1] = Human pregnane X receptor (PXR) small molecule agonists, qHTS cell viability counter screen (AID 1346977); further: on the % scale 0 is the no-effect control and ±100 the full control effect; nearly all actives have a fitted effect of over 50% in size
Outline: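 Cytotoxicity counter screen run in the same wells as the PXR luciferase assay, using PXR-Luc HepG2 cells in charcoal-stripped serum medium. Viability: CellTiter-Fluor fluorescence after 24hr compound treatment.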

[2] = Caspase-3/7 induction in HepG2 cells by small molecules, qHTS assay (AID 1346978); further: on the % scale 0 is the no-effect control and ±100 the full control effect; nearly all actives have a fitted effect of over 15% in size
Outline: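 Wild-type HepG2 cells (2,000/well) were settled 5 h at 37 C, 5% CO2, then exposed to compounds in DMSO for 17 h. Caspase-3/7 activity was read by luminescence 30 min after adding Caspase-Glo 3/7 reagent at room temperature.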

[3] = Caspase-3/7 induction in CHO-K1 cells by small molecules, qHTS cell viability counter screen (AID 1346979); further: on the % scale 0 is the no-effect control and ±100 the full control effect; nearly all actives have a fitted effect of over 35% in size
Outline: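 Cytotoxicity counter screen run in parallel with the caspase-3/7 assay: CHO-K1 cells, 16hr compound treatment at 37C, then CellTiter-Fluor for 1hr before fluorescence reading.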

[4] = Caspase-3/7 induction in CHO-K1 cells by small molecules, qHTS assay (AID 1346980); further: on the % scale 0 is the no-effect control and ±100 the full control effect; nearly all actives have a fitted effect of over 15% in size
Outline: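 Wild-type cells were seeded at 1,500 per well and settled 5 hr at 37 C, 5% CO2, then exposed to DMSO-dissolved compounds for 17 hr. Caspase-Glo 3/7 reagent was added, and luminescence was read after 30min at room temperature.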

[5] = Caspase-3/7 induction in HepG2 cells by small molecules, qHTS cell viability counter screen (AID 1346981); further: series mostly up to about 92 µM; on the % scale 0 is the no-effect control and ±100 the full control effect; nearly all actives have a fitted effect of over 30% in size
Outline: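 Counter screen for cytotoxicity: HepG2 exposed 16 hr to compounds, then CellTiter-Fluor viability signal (fluorescence, 1 hr reagent incubation).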

[6] = target: Nuclear receptor subfamily 1 group I member 2 (Homo sapiens) (UniProt O75469); assay: Human pregnane X receptor (PXR) small molecule agonists, qHTS assay (AID 1346982); further: nearly all actives have a fitted effect of over 35% in size; further: potency means the concentration at half of the fitted maximal effect; on activation: on the % scale 0 is the no-effect control and ±100 the full control effect
Nuclear receptor subfamily 1 group I member 2 (Homo sapiens), sequence (O75469 whole entry, looked up): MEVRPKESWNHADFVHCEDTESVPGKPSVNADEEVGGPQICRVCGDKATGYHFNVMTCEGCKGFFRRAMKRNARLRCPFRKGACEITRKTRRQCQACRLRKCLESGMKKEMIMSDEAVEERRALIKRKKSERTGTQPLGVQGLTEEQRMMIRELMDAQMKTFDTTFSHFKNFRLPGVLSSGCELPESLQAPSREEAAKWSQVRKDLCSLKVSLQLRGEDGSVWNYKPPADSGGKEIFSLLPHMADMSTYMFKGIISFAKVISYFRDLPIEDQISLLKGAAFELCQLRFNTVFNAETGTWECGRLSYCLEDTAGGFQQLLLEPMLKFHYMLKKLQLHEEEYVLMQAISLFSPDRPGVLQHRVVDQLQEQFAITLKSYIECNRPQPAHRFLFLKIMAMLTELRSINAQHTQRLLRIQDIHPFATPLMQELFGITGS
Outline: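 Luminescence (ONE-Glo, 30 min RT) after 24 hr compound exposure of PXR-Luc HepG2 cells; cells rested 5 hr post-plating in 5% charcoal-stripped FBS medium.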

[7] = target: Nuclear receptor subfamily 1 group I member 2 (Rattus norvegicus) (UniProt Q9R1A7); assay: Rat pregnane X receptor (rPXR) activation by small molecules, qHTS assay (AID 1346983); settings: rPXR luciferase reporter cells, One-Glo luminescence, 24 h; max activation: hits give high values; further: potency means the concentration at half of the fitted maximal effect; nearly all actives have a fitted effect of over 20% in size
Nuclear receptor subfamily 1 group I member 2 (Rattus norvegicus), sequence (Q9R1A7 whole entry, looked up): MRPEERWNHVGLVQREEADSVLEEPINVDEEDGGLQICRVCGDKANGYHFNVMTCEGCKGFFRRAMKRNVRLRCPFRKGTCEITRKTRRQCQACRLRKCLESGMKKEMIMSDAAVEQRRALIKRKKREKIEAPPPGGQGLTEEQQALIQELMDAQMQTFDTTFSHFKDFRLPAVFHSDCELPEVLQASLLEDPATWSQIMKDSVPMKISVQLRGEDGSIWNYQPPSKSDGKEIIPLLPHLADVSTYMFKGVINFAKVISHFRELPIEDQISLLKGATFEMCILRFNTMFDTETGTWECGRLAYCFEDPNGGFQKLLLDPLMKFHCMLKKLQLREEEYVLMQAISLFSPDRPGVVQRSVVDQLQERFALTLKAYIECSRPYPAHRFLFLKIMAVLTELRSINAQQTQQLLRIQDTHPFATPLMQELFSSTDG
Outline: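 Cell-based rPXR luciferase reporter assay, 2,000 cells per well, rested 5hr at 37 C before compound addition in DMSO, then 24 hr at 37 C. One-Glo reagent was added and luminescence read after 30 min at room temperature.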

O=Cc1cccc(Br)c1
inactive: Potency [1] | outcome [2] | Potency [3] | outcome [4] | Potency [5] | Potency [6]

C=COC(=O)C(C)(CC)CCC(C)C (centres undefined)
inactive: Potency [1] | outcome [2] | Potency [3] | outcome [4] | Potency [5] | Potency [6]

CC(C)(C#N)Nc1nc(Cl)nc(NC2CC2)n1
active: Potency [6] 27.3 µM
inactive: Potency [1] | outcome [2] | Potency [3] | outcome [4] | Potency [5]

O=C(O)CNC(=O)c1ccc(CO)o1
inactive: Potency [1] | outcome [2] | Potency [3] | outcome [4] | Potency [5] | Potency [6]

CO[C@@]1(NC(=O)CSC[C@@H](N)C(=O)O)C(=O)N2C(C(=O)O)=C(CSc3nnnn3C)CS[C@@H]21
inactive: Potency [1] | outcome [2] | Potency [3] | outcome [4] | Potency [5] | Potency [6]

C=C[Si](OC(C)=O)(OC(C)=O)OC(C)=O
inactive: Potency [1] | outcome [2] | Potency [3] | outcome [4] | Potency [5] | Potency [6]

CCN(Cc1ccccc1)c1ccccc1
inactive: Potency [1] | outcome [2] | Potency [3] | outcome [4] | Potency [5]

Nc1ccccn1
inactive: Potency [1] | outcome [2] | Potency [3] | outcome [4] | Potency [5]

N[C@@H](CCC(=O)O)C(=O)O
inactive: Potency [1] | outcome [2] | Potency [3] | outcome [4] | Potency [5] | Potency [6]

C=CCCCCCCCCC(=O)OCC
inactive: Potency [1] | outcome [2] | Potency [3] | outcome [4] | Potency [5] | Potency [6]

NC(=O)NC1N=C([O][Al])NC1=O (centres undefined)
inactive: Potency [1] | outcome [2] | Potency [3] | outcome [4] | Potency [5] | Potency [6]

CCOc1ccccc1OCC
inactive: Potency [1] | outcome [2] | Potency [3] | outcome [4] | Potency [5] | Potency [6]

CC(=O)c1ccc2ccccc2c1
inactive: Potency [1] | outcome [2] | Potency [3] | outcome [4] | Potency [5] | Potency [6]

O=C1NC(=O)C2CC=CCC12 (centres undefined)
inactive: Potency [1] | outcome [2] | Potency [3] | outcome [4] | Potency [5]

C[C@@H]1C[C@H]2[C@@H]3C[C@H](F)C4=CC(=O)C(Cl)=C[C@]4(C)[C@@]3(F)[C@@H](O)C[C@]2(C)[C@@]1(O)C(=O)CO
inactive: Potency [1] | outcome [2] | Potency [3] | outcome [4] | Potency [5]
active: Potency [6] 2.11 µM | Potency [7] 0.1 µM

CNCC(O)c1ccc(O)c(O)c1 (centres undefined)
inactive: Potency [1] | outcome [2] | Potency [3] | outcome [4] | Potency [5] | Potency [6]

NO
inactive: Potency [1] | outcome [2] | Potency [3] | outcome [4] | Potency [5]

NCCCC(N)(C(=O)O)C(F)F (centres undefined)
inactive: Potency [1] | outcome [2] | Potency [3] | outcome [4] | Potency [5]

CCCCCCCC1CCCC1=O (centres undefined)
inactive: Potency [1] | outcome [2] | Potency [3] | outcome [4] | Potency [5] | Potency [6]

O=C(O)CCCC[P+](c1ccccc1)(c1ccccc1)c1ccccc1
inactive: Potency [1] | outcome [2] | Potency [3] | outcome [4] | Potency [5] | Potency [6]

CC(C)C[C@@H](N)C(=O)O
inactive: activity change, negative = cytotoxicity [1] 28.2% [at 19 µM] | caspase activation [2] -0.781% [at 19 µM] | activity change, negative = cytotoxicity [3] -2.25% [at 19 µM] | caspase-3/7 activation [4] -0.0944% [at 19 µM] | activity change, negative = cytotoxicity [5] 1.16% [at 19 µM]

CC(C)(C)OC(=O)c1cccc(N)c1
active: Potency [6] 28 µM
inactive: Potency [1] | outcome [2] | Potency [3] | outcome [4] | Potency [5]

C=C(C)C(=O)OCC1CCCO1 (centres undefined)
inactive: Potency [1] | outcome [2] | Potency [3] | outcome [4] | Potency [5]

Cc1c(N)c(=O)n(-c2ccccc2)n1C
inactive: Potency [1] | outcome [2] | Potency [3] | outcome [4] | Potency [5]

Cc1ccc(C(=O)c2ccccc2)cc1
inactive: Potency [1] | outcome [2] | Potency [3] | outcome [4] | Potency [5] | Potency [6]

CCOCC(C)O (centres undefined)
inactive: Potency [1] | outcome [2] | Potency [3] | outcome [4] | Potency [5]

CCCC(=O)O[C@]1(C(=O)CC)CC[C@H]2[C@@H]3CCC4=CC(=O)CC[C@]4(C)[C@H]3[C@@H](O)C[C@@]21C
inactive: Potency [1] | outcome [2] | Potency [3] | outcome [4] | Potency [5]
active: Potency [6] 3.76 µM

CN(C)CCCCCCN(C)C
inactive: Potency [1] | outcome [2] | Potency [3] | outcome [4] | Potency [5]

O=C(O)c1cc(C(=O)O)cc(C(=O)O)c1
inactive: Potency [1] | outcome [2] | Potency [3] | outcome [4] | Potency [5] | Potency [6]

C1CCC2=NCCCN2CC1
inactive: Potency [1] | outcome [2] | Potency [3] | outcome [4] | Potency [5]

CCNS(=O)(=O)c1ccc(C)cc1
inactive: Potency [1] | outcome [2] | Potency [3] | outcome [4] | Potency [5] | Potency [6]

CC(C)C(=O)OC(=O)C(C)C
inactive: Potency [1] | outcome [2] | Potency [3] | outcome [4] | Potency [5] | Potency [6]

O=C(O)CC(C(=O)O)S(=O)(=O)O (centres undefined)
inactive: Potency [1] | outcome [2] | Potency [3] | outcome [4] | Potency [5] | Potency [6]

C=CC(=O)OCCCl
inactive: Potency [1] | outcome [2] | Potency [3] | outcome [4] | Potency [5] | Potency [6]
